EBV LMP1 NFkB = EBV LMP1-driven NF-kappaB luciferase reporter inhibitors, primary screen, cell-based, luminescence, single point; inhibition, % at 12.5 µM; LMP1-induced NF-kappaB luciferase reporter cells; hit rate 0.69% among 350,000; AID 504558, 2011; in the data active = inhibition above about 41%;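 also: 0% = neutral control wells and 100% = reference inhibitor control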
Peg3 prom inh-1 = Peg3 promoter-driven luciferase inhibitors, primary screen, cell-based, HeLa, luciferase luminescence | HeLa PEG-Prom luciferase reporter, overnight | inhibition, % at 20 µM | hit rate 1.7% among 360,000;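 active = inhibition of at least 50% at 20 µM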
CF NFkB block = inhibitors of PAF-induced NF-kB signaling, primary screen, cell-based, GFP fluorescence, uHTS; hit rate 0.86% among 360,000; inhibition, % at 5 µM; AID 588850, 2011; KKLEB NF-kB-GFP reporter, GFP fluorescence overnight;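 active = at least 50% inhibition at 5 µM, scaled per plate between neutral and stimulator controls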;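 also: PAF is a Pseudomonas aeruginosa culture filtrate used as stimulus; plate controls were PAF-stimulated DMSO wells for no effect and unstimulated DMSO wells for full effect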
KKLEB cytotox = cytotoxicity in KKLEB CF airway cells, primary screen, cytotoxicity control for CF NF-kB inhibitor project, cell-based, uHTS, fluorescence assay plates; KKLEB CF airway cells viability, ATPlite luminescence, overnight; active compounds read low; cells stimulated with P. aeruginosa culture filtrate; activity change (cytotoxicity), % at 5 µM; hit rate 0.36% among 360,000;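 active = corrected activity change at or below -50% at 5 µM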
TRPM1 prom inh = inhibitors of MITF-dependent TRPM1 promoter reporter, primary screen, cell-based, SK-MEL-5, single point, luciferase. SK-MEL-5 TRPM1 promoter luciferase, 24 h. inhibition, % at 12.5 µM. hit rate 0.83% among 330,000;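 active = mean inhibition across replicates of 60% or more, whatever share of single replicates reaches that level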
HIF-2a block = HIF-2a reporter inhibitors, primary screen, luminescence, 786-0 RCC cells | inhibition, % at 18.8 µM | hit rate 0.72% among 360,000 | 786-0 RCC cells HIF-2a reporter, luciferase luminescence, overnight;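 active = inhibition of the luminescence signal of 40% or more relative to plate controls, in a single-dose primary screen at 18.75 µM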
Peg3 prom inh-2 = Peg3 promoter reporter inhibitors, retest, confirmation, cell-based, HeLa, luciferase reporter, single concentration; hit rate 84% among 1,300; shares compounds with Peg3 prom inh-1; AID 602417, 2012; HeLa PEG-Prom luciferase reporter, luminescence, overnight; inhibition, % at 20 µM;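 active = at 20 µM dose, 40% or more inhibition averaged across four replicates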
* = called active by the depositor; nt = no result shown. An excerpt weighted towards active compounds, which were near 3% of everything screened.

SMILES	EBV LMP1 NFkB	Peg3 prom inh-1	CF NFkB block	KKLEB cytotox	TRPM1 prom inh	HIF-2a block	Peg3 prom inh-2
CNc1nc(NCc2cccc(OC)c2)c2sccc2n1	nt	2.8	22.2	-15.5	nt	7.4	nt
Cc1ccc(F)c(S(=O)(=O)NC(=O)C2(C)CCN2C(=O)Cc2ccc(-c3ccccc3)cc2)c1 (configuration not stated)	nt	-4.4	11.5	8.7	nt	5.3	nt
Cc1cc(Sc2ncnc(N)c2[N+](=O)[O-])ncn1	-9.8	105.9*	66.0*	4.6	77.6*	15.8	99.5*
Brc1cccc(-c2nc3ccc(Br)cn3c2Cc2ccccc2)c1	nt	-76.2	19.3	-29.3	nt	-192.0	nt
COc1ccc2c(c1OC)C(=O)N1c3ccccc3C(=O)N(c3ccccc3F)C21 (configuration not stated)	6.8	61.6*	86.2*	-87.3*	8.7	7.2	44.6*
Cc1cc(C)c2c(N)c3cccc(C)c3nc2n1	-22.7	106.8*	-198.1	-3.5	65.5*	-58.0	99.0*
CC(=O)n1cc(N(C(=O)CCl)c2ccc([N+](=O)[O-])cc2)c2ccccc21	-2.7	89.7*	80.5*	-82.9*	69.2*	30.5	98.6*
O=C(C[C@@H]1C/C=C\C[C@@H](Cc2ccc(F)cc2)C(=O)OC[C@@H](Cc2ccccc2)NC1=O)N[C@H](CO)Cc1ccccc1	1.2	62.9*	2.6	5.8	-3.3	7.8	23.1
CCc1nnc(NC(=O)CCc2ccc(C)o2)s1	-4.1	-17.6	11.3	-1.5	-18.1	-7.5	nt
CSc1ccc(S(=O)(=O)NC(C)c2ccccc2)cc1 (configuration not stated)	3.5	4.4	-7.8	0.4	2.3	3.2	nt
C[C@H]1CN([C@@H](C)CO)C(=O)CCCn2nncc2CO[C@H]1CN(C)C(=O)Nc1cccc(Oc2ccccn2)c1	0.6	-1.3	3.8	-0.1	nt	1.6	nt
O=C(Oc1c(CN2CCOCC2)cc(Cl)c2cccnc12)c1ccccc1Cl	71.1*	50.2*	23.4	11.5	75.5*	5.1	43.3*
Cc1cc(/C=N/Nc2ncnc(N)c2[N+](=O)[O-])c(C)n1-c1ccccc1	78.5*	92.4*	-14.5	-50.4*	80.6*	59.4*	84.0*
C[C@H](NC(=O)[C@@H]1CCCN1C(=O)[C@@H]1CCCN1C(=O)c1cccc(Cl)c1)c1ccccc1	nt	nt	nt	nt	nt	11.6	nt
Cc1ccc2cccc(OCC(=O)Nc3cccc(S(=O)(=O)N4CCCC4)c3)c2n1	-4.8	64.4*	2.0	-18.5	1.8	6.4	64.1*
COCCNC(=O)C1(C)CCCN(Cc2noc(-c3ccccc3OC)n2)C1 (configuration not stated)	nt	10.6	-10.8	11.0	nt	5.6	nt
CN(C)CCCN1c2ccccc2Sc2ccc3ccccc3c21	4.2	61.3*	19.5	6.5	0.2	-13.8	97.9*
CCCC(=O)NC(c1cccc([N+](=O)[O-])c1)c1ccc2cccnc2c1O (configuration not stated)	67.6*	57.8*	12.1	-5.1	nt	13.4	66.3*
CCCN1CCc2c(sc(NC(=O)c3ccc(S(=O)(=O)N(C)c4ccccc4)cc3)c2C(N)=O)C1	-14.1	-1.6	-19.5	-26.3	-4.0	4.4	nt
Cc1ccc(-n2c(N)c(C(=O)Nc3c(C)n(C)n(-c4ccccc4)c3=O)c3nc4ccccc4nc32)cc1	-8.3	75.7*	14.7	-47.2	0.1	-12.6	51.3*
COc1ccc(-c2cc(C3CC3)nc(SCC(=O)c3cccs3)c2C#N)cc1	-4.1	23.2	-7.2	-20.7	-3.2	20.3	nt
COc1ccc(Cl)cc1Cn1c(C)c(C(=O)NCc2cccc([N+](=O)[O-])c2)sc1=O	nt	8.4	-7.2	5.6	nt	-5.1	nt
O=C(c1ccc(C(F)(F)F)cc1)C1CCCN(C(=O)CN2CCCC2=O)C1 (configuration not stated)	-10.7	-36.4	9.6	-0.8	-29.9	-86.2	nt
COc1ccc(-c2cc3nc4n(c(=O)c3s2)CCCCC4)cc1	-20.4	-213.5	-5.4	-14.5	-56.7	-194.9	nt
COc1ccc(-c2cc3nc4n(c(=O)c3s2)CCC4)cc1	51.9*	59.4*	-32.8	0.4	50.9	14.5	32.4
SMILES	EBV LMP1 NFkB	Peg3 prom inh-1	CF NFkB block	KKLEB cytotox	TRPM1 prom inh	HIF-2a block	Peg3 prom inh-2
COc1ccc(C)cc1S(=O)(=O)N(C)CC(=O)N1CCN(C)CC1	-2.7	-6.2	-8.7	6.9	0.4	-2.9	nt
O=C(NNc1nc2ccccc2s1)Nc1ccc(F)cc1	-7.9	-211.8	-38.5	-4.9	-66.5	-192.9	nt
CC(C)N(C(=O)[C@H]1CC(CC(=O)NCc2cccc(C(F)(F)F)c2)C(=O)N2CCc3c([nH]c4ccccc34)[C@]12C)C(C)C (some centres not stated)	12.6	68.3*	24.0	-11.2	35.2	9.6	21.9
COc1ccc(Br)cc1CSC(=N)N	0.5	-2.3	4.2	10.3	3.9	9.1	nt
N=c1n(CC(=O)c2ccc([N+](=O)[O-])cc2)c2ccccc2n1Cc1ccccc1	-38.4	66.0*	3.4	-31.2	85.2*	12.4	42.4*
N=c1n(CC(=O)c2ccc([N+](=O)[O-])cc2)c2ccccc2n1Cc1ccc(Cl)cc1	1.2	109.0*	6.6	-36.5	91.7*	10.1	97.0*
COc1ccc(CNC(=O)CN2CCC(NC(=O)c3cccc(OC)c3)CC2)cc1	-2.5	1.4	16.9	15.7	4.5	4.7	nt
CCC(C)NCCOCCOc1ccc(Cl)c2ccccc12 (configuration not stated)	-14.0	102.0*	28.8	-32.5	1.5	10.5	98.4*
C=CCc1cccc(/C=N/NC(=O)C(C)Nc2cccc(C)c2)c1O (configuration not stated)	10.7	50.4*	37.6	-13.3	13.8	20.8	43.8*
COCCCN(C(=O)CSCC(=O)Nc1ccc(C)cc1)c1c(N)n(Cc2ccccc2)c(=O)[nH]c1=O	-6.2	8.0	-1.2	-5.3	-2.1	1.1	nt
O=C(Nc1cccnc1)c1ccc(Cl)c(S(=O)(=O)N2CCCCC2)c1	7.6	-6.5	25.6	-17.4	4.8	-22.3	nt
COc1ccc(N2CCN(C(=O)c3cc(-c4cccs4)nc4ccccc34)CC2)cc1	7.8	11.7	21.0	-9.0	-12.3	-12.0	nt
CCCCC(=O)NC(c1ccc(Cl)cc1)c1ccc2cccnc2c1O (configuration not stated)	67.1*	61.8*	-23.5	-1.5	nt	18.3	68.5*

Source: PubChem BioAssay (several laboratories)
